Reference: the supplement of paper PMC13380429

Tests used:
[1] = test system: Vero E6 infected with SARS-CoV-2; assay: morphology score (similarity to uninfected cells); higher = more like uninfected cells; conditions: 24 h
[2] = test system: Vero E6 infected with SARS-CoV-2; assay: SARS-CoV-2 infection rate relative to infected DMSO; higher = more infection, active = 60 or less; conditions: 24 h

Row | SMILES | morphology score [1] | SARS-CoV-2 infection rate [2]
1 | CC(=O)O[C@H]1CC[C@@]2(C)C(=CC[C@@H]3[C@@H]2CC[C@]2(C)C(=O)CC[C@@H]32)C1 [prasterone-acetate] (10 µM) | -0.259 | 110% (inactive)
2 | CCCCCCCCCCCCCCCC[N+](C)(C)CCN(Cc1ccc(OC)cc1)c1ncccn1 [thonzonium] (10 µM) | -0.372 | 122% (inactive)
3 | O=C(O)CC[C@H]1CC[C@@](c2cc(F)ccc2F)(S(=O)(=O)c2ccc(Cl)cc2)CC1 (10 µM) | 0.0148 | 110% (inactive)
4 | COc1ccc(-c2cc(C(F)F)nn2-c2ccc(S(N)(=O)=O)cc2)cc1F [deracoxib] (10 µM) | 0.112 | 112% (inactive)
5 | CO/N=C(\C(=O)N[C@@H]1C(=O)N2C(C(=O)OCOC(=O)C(C)(C)C)=C(C)CS[C@H]12)c1csc(N)n1 [cefetamet-pivoxil] (10 µM) | 0.225 | 96.5% (inactive)
6 | O=C(O)c1ccccc1S [o-mercapto-benzoic-acid] (10 µM) | 0.201 | 101% (inactive)
7 | CC(C)c1ccccc1S(=O)(=O)c1cc(N)c2ncccc2c1[N+](=O)[O-] (10 µM) | 0.225 | 95.5% (inactive)
8 | Cc1ncc(CO)c(/C=N/NC(=O)c2ccncc2)c1O [pyridoxal-isonicotinoyl-hydrazone] (10 µM) | -0.0797 | 100% (inactive)
9 | CNCCCCOc1ccccc1Cc1ccccc1 [bifemelane] (10 µM) | 0.517 | 65% (inactive)
10 | COC(=O)CCC(=O)CN [methyl-aminolevulinate] (10 µM) | 0.118 | 90% (inactive)
11 | CN1C(=O)C[C@@H](C(=O)N[C@@H](Cc2c[nH]cn2)C(=O)N2CCC[C@H]2C(N)=O)NC1=O [taltirelin] (10 µM) | 0.0707 | 87% (inactive)
12 | O=C1NN(C(=O)Nc2ccc(Br)cc2)[C@@H](c2ccccc2)[C@@H]1c1ccccc1 (10 µM) | -0.176 | 108% (inactive)
